The viability is a read-out of living cells in per cent, often relative to untreated cells.

Molecules are shown by their SMILES. Inconclusive results are not listed. Values without a mark were called inactive. The source made the active and inactive calls. The call rests on the fitted dose curve; in most records, active means well fitted cell-killing curve with a large enough effect; inconclusive means small, poorly fitted or top-dose-only effect, or effect the other way; inactive means no such curve, though single readings can be large or run the other way.
Potency means the concentration at half of the fitted maximal effect.

One assay in a line: Quantitative High-Throughput drug screen in 47 multiple myeloma cell lines against the NCATS MIPE library collection: OPM1_PLB cell viability assay (AID 1918989). Further: nearly all actives have a fitted effect of over 40% in size.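 On viability (% of control): 100% = DMSO-only wells and 0% = media-only wells.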 The following applies: CellTiter-Glo, 48 h; series mostly up to 45.8 µM; viability (% of control): at the top concentration. An outline of the steps: (§1)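 Plated at 500 cells per well, myeloma lines received MIPE 4.0 compounds by pin tool. Following 48 h culture at 37 °C, CellTiter-Glo luminescence gave viability relative to DMSO and media-only controls.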
(In general: In ATP-based viability assays light output follows the ATP content of the culture.)
For the compound `CC(C)[C@H](N)C(=O)OCCOCn1cnc2c(=O)[nH]c(N)nc21`, the “viability (% of control)” value was 112%.

Regarding `CC1=C(C)C(=O)C(C(CCCCCC(=O)O)c2ccccc2)=C(C)C1=O` (stereo not given), the Potency is 14.8 µM (active).

Regarding `Nc1cc(C(Cl)=C(Cl)Cl)c(S(N)(=O)=O)cc1S(N)(=O)=O`, the “viability (% of control)” value was 136%.

Turning to `COc1cc(OC)c(C(=O)CCCN2CCCC2)c(OC)c1`, the “viability (% of control)” value is 120%.

Consider `CN1C(C(=O)Nc2ccccn2)=C(O)c2sccc2S1(=O)=O`, for which the “viability (% of control)” value is 131%.

For `CCN(CCO)CCCC(C)Nc1ccnc2cc(Cl)ccc12` (stereo not given), the “viability (% of control)” value was 119%.

For the compound `CCc1nc(N)nc(N)c1-c1ccc(Cl)cc1`, the Potency is 2.35 µM (active).

In the case of `COc1cc2nc(N3CCN(C(=O)C4CCCO4)CC3)nc(N)c2cc1OC` (stereo not given), the “viability (% of control)” value is 111%.

With `CN(C)C(=O)COC(=O)Cc1ccc(OC(=O)c2ccc(N=C(N)N)cc2)cc1`, the Potency was 0.418 µM (active).

With `O=C1c2c(O)cc(O)cc2OC(c2ccc(O)c(O)c2)C1O` (stereo not given), the “viability (% of control)” value is 171%.

Regarding `COc1cc(Nc2c(C#N)cnc3cc(OCCCN4CCN(C)CC4)c(OC)cc23)c(Cl)cc1Cl`, the Potency is 2.64 µM (active).

On to `CCN(CC)C(=S)SSC(=S)N(CC)CC`, for which the Potency was 0.001 µM (active).

In the case of `O=c1c(O)c(-c2ccc(O)cc2O)oc2cc(O)cc(O)c12`, the “viability (% of control)” value was 125%.

As for `Cc1cccc(C)c1OCC(=O)N[C@@H](Cc1ccccc1)[C@@H](O)C[C@H](Cc1ccccc1)NC(=O)[C@H](C(C)C)N1CCCNC1=O`, the Potency is 18.7 µM (active).

On to `CC(=O)N1CCN(c2ccc(OC[C@H]3CO[C@](Cn4ccnc4)(c4ccc(Cl)cc4Cl)O3)cc2)CC1`, for which the Potency was 16.6 µM (active).

As for `CCCOc1ccc2nc(NC(=O)OC)[nH]c2c1`, the Potency is 0.0187 µM (active).

As for `CS(=O)(=O)OCCCCOS(C)(=O)=O`, the “viability (% of control)” value is 140%.

Regarding `CN(c1nccc(=O)[nH]1)C1CCN(c2nc3ccccc3n2Cc2ccc(F)cc2)CC1`, the Potency is 26.4 µM (active).

Regarding `CC(C)C[C@H](NC(=O)[C@H](Cc1ccccc1)NC(=O)c1cnccn1)B(O)O`, the Potency was 0.0083 µM (active).

As to `CCCCC(CC)COC(=O)C(C#N)=C(c1ccccc1)c1ccccc1` (stereo not given), the “viability (% of control)” value was 138%.

For the compound `CN1CCC(=C2c3ccccc3CCc3sccc32)CC1`, the Potency is 18.7 µM (active).

Regarding `O=C(NCCO[N+](=O)[O-])c1cccnc1`, the “viability (% of control)” value is 163%.

Take `Cc1ccc(NC(=O)c2ccc(CN3CCN(C)CC3)cc2)cc1Nc1nccc(-c2cccnc2)n1`: the Potency was 23.5 µM (active).

For `N[C@@H](Cc1cc(I)c(Oc2cc(I)c(O)c(I)c2)c(I)c1)C(=O)O`, the “viability (% of control)” value was 122%.

Consider `Cc1cccc(CN2CCN(C(c3ccccc3)c3ccc(Cl)cc3)CC2)c1` (stereo not given), for which the Potency was 20.9 µM (active).

Take `CN(C)C(=O)[C@H](O)[C@H](Cc1ccccc1)NC(=O)c1cc2cc(Cl)ccc2[nH]1`: the Potency is 6.62 µM (active).

The nature of a further assay: Quantitative High-Throughput drug screen in 47 multiple myeloma cell lines against the NCATS MIPE library collection: SKMM1_PLB cell viability assay (AID 1919863). Further: nearly all actives have a fitted effect of over 35% in size. The note with it: SKMM1 myeloma viability, CellTiter-Glo ATP, 48 h; viability: hits give low values. An outline of the steps:
as §1
As for `C[C@@H](N)C1CCC(C(=O)Nc2ccncc2)CC1` (stereo not given in full), the viability is 141%.

For the compound `CCN(CC)C(=S)SSC(=S)N(CC)CC`, the Potency is 0.0105 µM (active).

Regarding `CCOc1cc(CC(=O)N[C@@H](CC(C)C)c2ccccc2N2CCCCC2)ccc1C(=O)O`, the viability was 138%.

With `COc1cc(C(C)=O)ccc1OCCCN1CCC(c2noc3cc(F)ccc23)CC1`, the viability is 110%.

Take `O=c1c(O)c(-c2ccc(O)cc2O)oc2cc(O)cc(O)c12`: the viability was 122%.

For the compound `CCCOc1ccc2nc(NC(=O)OC)[nH]c2c1`, the Potency is 0.0093 µM (active).

For the compound `CC(=O)NC[C@H]1CN(c2ccc(N3CCOCC3)c(F)c2)C(=O)O1`, the Potency is 3.72 µM (active).

Take `CCCCC(CC)COC(=O)C(C#N)=C(c1ccccc1)c1ccccc1` (stereo not given): the viability was 130%.

`CN1CCC(=C2c3ccccc3CCc3sccc32)CC1`: the viability is 99.6%.

Source of the values: PubChem BioAssay (NCATS).
